Screening data from PubChem BioAssay.
A selection: hits, their analogues and other compounds. The true share with any hit is near 17%.
TGFb SMAD3 inh – qHTS for Inhibitors of TGF-b; HepG2 CAGA-GFP TGF-b/SMAD3 reporter, GFP fluorescence, 18 h; TGF-beta stimulated, 500 pg/mL final; Potency, µM (titrated, usually from 46.1 µM), actives largely listed as inhibitors; 410,000 compounds, 1.2% hits; AID 588855, 2011; note: nearly all actives have a fitted effect of over 65% in size
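Inhibition was scored as loss of TGF-beta-induced (500 pg/mL final, 18 hours, 37 degrees C) GFP in HEPG2 cells carrying a CAGA-GFP reporter, in DMEM with 1% FBS. Well GFP was summed per cell; Activity was normalised to unstimulated and stimulated DMSO wells, then concentration-response fitting.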
ATXN2 expr inh – Primary qHTS for Inhibitors of ATXN expression; HEK-293 ATXN2-luciferase reporter, luminescence, 24 h; Potency, µM (titrated, usually from 57 µM), actives largely listed as inhibitors; 360,000 compounds, 0.72% hits; AID 1745845, 2022; note: nearly all actives have a fitted effect of over 55% in size
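ATXN2-luciferase reporter cells (luciferase flanked by upstream and downstream ATXN2 gene portions) were treated 24 h at 37 °C with compounds at up to 57 uM. SteadyGlo luminescence gave expression; GF-AFC fluorescence gave viability.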
DT40 TDP1 CPT – qHTS for Inhibitors of human tyrosyl-DNA phosphodiesterase 1 (TDP1): qHTS in cells in presence of CPT | chicken DT40 Tdp1-/-;hTDP1 cells + 20 nM CPT, ATP luminescence, 48 h | Potency, µM (top dose mostly 46.2 µM), most hits filed as inhibitors | 420,000 compounds, 12% hits | AID 686979, 2013; note: nearly all actives have a fitted effect of over 55% in size
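Chicken DT40 Tdp1-/- cells complemented with human TDP1, 400 cells/well, exposed to compounds plus 20 nM camptothecin for at least 48 h at 37 C; viability read as ATP content by CellTiter-Glo luminescence.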
ATXN viability – Viability Counterscreen for Primary qHTS for Inhibitors of ATXN expression; S2 cells (HEK-293 line with an ATXN2-luciferase reporter) viability, CellTiter-Fluor protease fluorescence, 24 h; Potency, µM (doses to about 56.7 µM), usual class: cytotoxic; 400,000 compounds, 0.49% hits; note: nearly all actives have a fitted effect of over 40% in size
DT40 TDP1 no CPT – qHTS for Inhibitors of human tyrosyl-DNA phosphodiesterase 1 (TDP1): qHTS in cells in absence of CPT | 420,000 compounds, 15% hits | DT40 Tdp1-/- hTDP1 cells, no CPT, ATP luminescence, 48 h | Potency, µM (highest dose often 46.2 µM), usual class: inhibitors; note: nearly all actives have a fitted effect of over 55% in size
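Growth of hTDP1-complemented DT40 Tdp1-knockout cells is measured by ATP luminescence after at least 48 hr compound exposure at 37 °C, with DMSO substituting for the 20 nM CPT used in the parallel screen.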
HepG2 viability – qHTS for Inhibitors of TGF-b: Cytotox Counterscreen. 410,000 compounds, 0.76% hits. HepG2 CAGA-GFP viability, ATP luminescence, 18 h. Potency, µM (top dose mostly 46.1 µM), hits mostly cytotoxic. AID 588856, 2011
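HepG2 CAGA-GFP cells (1000/well, DMEM with 1% FBS) received compound, then TGF-beta at 500 pg/mL final, and were incubated 18 hours at 37 degrees C. Viability was read by CellTiter-Glo luminescence. Media-only wells were set as complete cell-killing and DMSO as no toxicity.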
Large screens that a line does not name were inactive; ! = not active in a repeat. Calls come from the whole dose curve; as a rule, active = well fitted curve in the direction sought with a large enough effect; inconclusive = small, poorly fitted or top-dose-only effect, or another doubt; inactive = no such curve, though single readings can be large; an effect the other way counts as inactive or inconclusive.

O=C(Cn1ncc2c1-c1ccccc1OC2)N1CCN(Cc2ccc3c(c2)OCO3)CC1	DT40 TDP1 no CPT inconclusive
O=C1OC(Oc2ccccc2)(c2ccccc2)c2ccccc21 (stereo not drawn)	none
COCc1cc(C)c2c(N)c(C#N)sc2n1	none
COC(=O)c1cccc(-c2ccc(/C=N/N3C(=O)C4C5C=CC(C6CC56)C4C3=O)o2)c1 (stereo not drawn)	none
Cn1nc(-c2ccncc2)nc2c(=O)n(C)c(=O)nc1-2	TGFb SMAD3 inh 1.3µM, DT40 TDP1 CPT 0.32µM, DT40 TDP1 no CPT 0.35µM (no result: ATXN2 expr inh, ATXN viability)
O=C(CN(C(=O)c1cccc([N+](=O)[O-])c1)C1CCCCC1)Nc1ccc(Cl)c([N+](=O)[O-])c1	TGFb SMAD3 inh inconclusive, DT40 TDP1 CPT inconclusive, ATXN viability inconclusive, DT40 TDP1 no CPT 16µM
CCOC(=O)c1ccc(CC(=O)c2ccc(O)cc2O)o1	DT40 TDP1 CPT inconclusive, DT40 TDP1 no CPT 13µM
CC(=O)c1ccc(F)c(-c2cc(C)cc3c2OC(CNC(=O)C(C)n2nc(C)cc2C)C3)c1 (stereo not drawn)	ATXN viability inconclusive (no result: TGFb SMAD3 inh, ATXN2 expr inh, HepG2 viability)
CCCCC(CC)CNC(=O)CCCCCn1c(=O)[nH]c2ccsc2c1=O (stereo not drawn)	TGFb SMAD3 inh inconclusive, DT40 TDP1 CPT inconclusive, ATXN viability inconclusive, DT40 TDP1 no CPT 23.1µM
COc1ccc(S(=O)(=O)N(CC(N)=O)C2CCCCC2)cc1Cl	DT40 TDP1 CPT 23µM, DT40 TDP1 no CPT inconclusive
COc1ccc(-n2nc(C(=O)NCC(=O)NCc3ccc(F)cc3)c3ccccc3c2=O)cc1	DT40 TDP1 no CPT 18µM
CCOC(=O)c1cnc(SC)nc1Sc1cc(Cl)ccc1Cl	DT40 TDP1 CPT 21µM, DT40 TDP1 no CPT 18µM
CCC1(c2ccccc2)NC(=O)N(CC(=O)Nc2ccc(S(=O)(=O)NC3=NCCCCC3)cc2)C1=O (stereo not drawn)	none
COc1ccc(NC(=S)N2CCC(NC(=O)C3CCCCC3)CC2)cc1	DT40 TDP1 no CPT inconclusive
CCOc1nc(Nc2ccc(OC)c(Cl)c2)nc(N2CCN(c3ccc(OC)cc3)CC2)n1	TGFb SMAD3 inh inconclusive, DT40 TDP1 CPT 18.4µM, DT40 TDP1 no CPT 23.1µM
Cc1cccc(N(C)S(=O)(=O)c2c[nH]c3ccc([N+](=O)[O-])cc23)c1	TGFb SMAD3 inh inconclusive, ATXN2 expr inh inconclusive, DT40 TDP1 CPT inconclusive, DT40 TDP1 no CPT inconclusive
O=C(Nc1ccccc1N1CCOCC1)c1ccc(Br)o1	ATXN2 expr inh inconclusive, DT40 TDP1 CPT 21µM, DT40 TDP1 no CPT 23µM
Cc1cccc(NC(=O)C(=O)NCC(c2ccc3c(c2)OCO3)N2CCN(c3ccccc3)CC2)c1 (stereo not drawn)	none
COc1ccccc1CNC(=O)CSC1=Nc2ccccc2N=C(c2ccc(F)cc2)C1	DT40 TDP1 CPT 26µM, DT40 TDP1 no CPT inconclusive
COCc1[nH][nH]c(=O)c1/C=N/N1CCOCC1	none
CCn1c(C(=O)N2CCCC(C(=O)NCCCOC)C2)cc2sccc21 (stereo not drawn)	DT40 TDP1 CPT inconclusive, DT40 TDP1 no CPT inconclusive (no result: ATXN2 expr inh, ATXN viability)
CC(=O)Nc1ccc(SCCN2CCN(CCc3ccccc3)CCC2=O)cc1	TGFb SMAD3 inh inconclusive (no result: ATXN2 expr inh, DT40 TDP1 CPT, ATXN viability, DT40 TDP1 no CPT)
Cn1c(=O)c(C(=O)NC2CCCCCC2)c(O)c2ccccc21	none (no result: ATXN2 expr inh)
CN(CC(=O)NCCc1ccc(Cl)cc1)S(=O)(=O)c1ccc2c(c1)c(=O)n(C)c(=O)n2C	DT40 TDP1 CPT inconclusive, DT40 TDP1 no CPT inconclusive
CCN1CCn2c3c(c4cccc(C)c42)CCCC31 (stereo not drawn)	none
Cc1nnnn1/C(=C\c1ccccc1)C(=O)OCC(=O)Nc1cccc(S(=O)(=O)N(C)C)c1	TGFb SMAD3 inh inconclusive, DT40 TDP1 CPT 10.3µM, ATXN viability inconclusive, DT40 TDP1 no CPT 7.31µM
Cc1ccc(Cl)cc1-n1ncc2c(N3CCN(Cc4ccccc4)CC3)ncnc21	ATXN2 expr inh 16µM, DT40 TDP1 CPT 2.6µM, ATXN viability 18µM, DT40 TDP1 no CPT 2.3µM
CO[C@H]1C[C@@H]2CC[C@@H](C)[C@@](O)(O2)C(=O)C(=O)N2CCCC[C@H]2C(=O)O[C@H]([C@H](C)C[C@@H]2CC[C@@H](O)[C@H](OC)C2)CC(=O)[C@H](C)/C=C(/C)[C@@H](O)[C@@H](OC)C(=O)[C@H](C)C[C@H](C)C=C/C=C\C=C/1C	TGFb SMAD3 inh 4.5µM, DT40 TDP1 CPT 4µM, DT40 TDP1 no CPT inconclusive (no result: ATXN2 expr inh, ATXN viability)
Brc1ccc(-n2cc(-c3ccccc3)c3c(NN4CCOCC4)ncnc32)cc1	DT40 TDP1 CPT 18.4µM, DT40 TDP1 no CPT inconclusive
COc1cccc(C(NC(C)=O)c2nc(-c3csc4ccccc34)cs2)c1 (stereo not drawn)	TGFb SMAD3 inh inconclusive, DT40 TDP1 CPT inconclusive, DT40 TDP1 no CPT inconclusive
Cc1c(C(=O)NC(C)C)c(-c2ccccc2)nn1-c1ccccc1	none
COc1ccc(NC(=O)CNS(=O)(=O)c2ccc3nc(C)sc3c2)c(OC)c1	none
COc1ccc(CC2(CO)CCN(Cc3ccncc3)CC2)cc1	none
O=[N+]([O-])c1ccc(-c2nnc(-c3ccccc3)c(NCCCO)n2)cc1	DT40 TDP1 CPT 20.6µM, DT40 TDP1 no CPT 16.4µM
O=C(CCN1C(=O)/C(=C\c2ccccc2Cl)SC1=S)N1CCN(c2ccccc2)CC1	DT40 TDP1 CPT 16µM, DT40 TDP1 no CPT 10µM
CCCCCC(=O)NNC(=S)NC(=O)c1cccc([N+](=O)[O-])c1	DT40 TDP1 CPT 15µM, ATXN viability inconclusive, DT40 TDP1 no CPT 13µM
CCN(CC(=O)Nc1c(F)cccc1F)C(=O)C1CCN(S(=O)(=O)c2ccccc2C(=O)OC)CC1	none (no result: ATXN2 expr inh)
CCCOCCOC(=O)c1[nH]c2c(c1C)C(=O)CC(c1cc(OC)ccc1OC)C2 (stereo not drawn)	DT40 TDP1 CPT 5.2µM, ATXN viability inconclusive, DT40 TDP1 no CPT 5.8µM
CCOC(=O)C1=CCN(S(=O)(=O)c2cccc(Cl)c2)C1c1ccccc1 (stereo not drawn)	TGFb SMAD3 inh inconclusive, DT40 TDP1 CPT inconclusive, DT40 TDP1 no CPT inconclusive
O=C(Nc1cccc(-c2ccc(F)cc2)c1)C1CCCN(C(=O)c2cscn2)C1 (stereo not drawn)	DT40 TDP1 CPT 13µM, DT40 TDP1 no CPT inconclusive (no result: ATXN2 expr inh)
C[N+]1(CCCOC(=O)C2(c3ccccc3)CCCC2)CCOCC1	TGFb SMAD3 inh inconclusive, HepG2 viability 11.2µM
